This is an account of results in PubChem BioAssay (EPA / NIEHS).

Active and inactive are the calls of the source. Rule for the calls: active = hit-call score of the fitted dose curve at least 0.9, where 1 is the maximum; inactive = score below 0.9.

The test in a line: APR_HepG2_StressKinase_24hr: Apredica 24-hour HepG2 Assay for Stress Kinase (AID 2282922). Particulars: HepG2 stress kinase (phospho-c-Jun) imaging, actives raise or lower the signal. The procedure:
APR_HepG2_24hr is a cell-based, multiplexed-readout assay that uses HepG2, a human liver cell line, with measurements taken at 24 hours after chemical dosing in a 384-well plate.APR_HepG2_StressKinase_24hr is one of 10 assay component(s) measured or calculated from the APR_HepG2_24hr assay. It is designed to make measurements of enzyme activity, a form of enzyme reporter, as detected with fluorescence intensity signals by HCS Fluorescent Imaging technology.Data from the assay component APR_HepG2_StressKinase_24hr was analyzed into 1 assay endpoint. This assay endpoint, APR_HepG2_StressKinase_24hr, was analyzed with bidirectional fitting relative to DMSO as the negative control and baseline of activity. Using a type of enzyme reporter, measures of protein for gain or loss-of-signal activity can be used to understand the signaling at the pathway-level as they relate to the gene . Furthermore, this assay endpoint can be referred to as a primary readout, because this assay has produced multiple assay endpoints where this one serves a signaling function. To generalize the intended target to other relatable targets, this assay endpoint is annotated to the cell cycle intended target family, where the subfamily is stress response.
Cells were treated with dimethyl sulfoxide (DMSO) as a solvent control at a final concentration of 0.5% v/v or with compounds in DMSO with a resulting final DMSO concentration of 0.5% v/v. Compound treatment was done at concentrations of 0.39, 0.78, 1.56, 3.12, 6.24, 12.5, 25, 50, 100, and 200 uM in duplicate on each plate. Cells were treated with compounds for 1, 24, or 72 hr. Carbonyl […] m-chloro-phenylhydrazone (CCCP) and taxol were used as positive controls for mitochondrial function and cytoskeletal stability, respectively; DMSO served as the negative control for this experiment. Cells were fixed by the direct addition of 50 uL formaldehyde in Hank's Balanced Salt Solution (HBSS) to a final concentration of 3.7%. After incubation in the fixation medium for 30 min at room temperature (293-298 K), cells were rinsed twice with HBSS and treated with cell permeabilization buffer (16 uL of 0.5% Triton X-100) for 10 min at room temperature (293-298 K) before labeling. For mitochondrial membrane potential and mitochondrial measurements, pre-fixed cells were incubated with 50 uL of MitoTracker Red CMXRos (Invitrogen) at a concentration of 250 nM for 30 min before fixation. In the remaining cases, post-fixed cells were labeled by incubation with a multiplexed mixture of primary antibodies in HBSS for 60 min at room temperature (293-298 K) to detect immunoreactivity of c-Jun (1:500), phospho-histone H3 (1:100), phospho-histone H2A.x (1:200), p53 (1:400), alpha-tubulin (1:200) and Hoechst 33342 (2 ug/mL). Cells were labeled for multiplexed imaging on two separate plates: a) Hoechst 33342, MitoTracker Red, phospho-histone H3, and alpha-tubulin, and b) Hoechst 33342, phospho-histone H2A.x, and c-Jun. A final rinse with HBSS (50 uL) was performed before analysis. The primary and secondary antibodies for the proteins were phospho-histone H3 (rabbit anti-phospho-histone H3 and FITC-donkey anti-rabbit IgG), phospho-histone H2A.x (mouse anti-phospho-histone H2A.x and FITC-donkey anti-mouse IgG), c-Jun (rabbit anti-phospho-c-Jun and Cy3-donkey anti-rabbit IgG), p53 (sheep anti-p53 and Cy5-donkey anti-sheep IgG), alpha-tubulin (mouse anti-alpha-tubulin and Cy5-donkey anti-mouse IgG). These antibodies are available as the CellCiphr HepG2 assay kit (Millipore).Digital images of each well were captured using a Cellomics ArrayScan VTI (Thermo Scientific Cellomics) (0.8 NA objective, 0.63x optical coupler, and XF-93 filter set) at 20x magnification. The images were acquired using the autofocus feature of the ArrayScan instrument, which entails the following steps. First, the camera focuses on channel 1 (Hoechst 33342), where nuclei are identified. Second, a Z offset of 1 um is used for capturing mitochondria (MitoTracker Red). […]
On to `CC1(C)C(C=C(Cl)Cl)C1C(=O)OC(C#N)c1cccc(Oc2ccccc2)c1` (stereo not given), for which the compound was classed as inactive. Regarding `CCCN(CC)CC1COC2(CCC(C(C)(C)C)CC2)O1` (stereo not given), the compound was called inactive. Same read-out and setting: next, `N#Cc1c[nH]cc1-c1cccc2c1OC(F)(F)O2`: “inactive”; `CN/C(=N\[N+](=O)[O-])NCc1cnc(Cl)s1`: “inactive”. For `O=C1C2CC=CCC2C(=O)N1SC(Cl)(Cl)Cl` (stereo not given), the AC50 is 28.1 µM (active). For the compound `Cc1c(COC(=O)[C@@H]2[C@H](/C=C(\Cl)C(F)(F)F)C2(C)C)cccc1-c1ccccc1`, the outcome was inactive. For `CCCCC(C#N)(Cn1cncn1)c1ccc(Cl)cc1` (stereo not given), the outcome was inactive.

Consider `CC(C)(C)C(=O)C(Oc1ccc(Cl)cc1)n1cncn1` (stereo not given), for which the compound was classed as inactive. As to `CCNC(=O)NC(=O)C(C#N)=NOC`, the outcome was inactive.

Take `COc1cc(OC)nc(NC(=O)NS(=O)(=O)c2ncccc2OCC(F)(F)F)n1`: the compound was called inactive.

For the compound `COP(=S)(OC)Oc1ccc([N+](=O)[O-])c(C)c1`, the outcome was inactive. As for `CCC(C)n1c(=O)[nH]c(C)c(Br)c1=O` (stereo not given), the outcome was inactive. `COCC(C)N(C(=O)CCl)c1c(C)csc1C` (stereo not given): the outcome was inactive. On to `CCSC(=O)N1CCCCCC1`, for which the compound was classed as inactive. As to `CN=C=S`, the outcome was inactive. With `Clc1nc(Cl)nc(Nc2ccccc2Cl)n1`, the compound was called inactive.

For `CCOC(=O)C(C)OC(=O)c1cc(Oc2ccc(C(F)(F)F)cc2Cl)ccc1[N+](=O)[O-]` (stereo not given), the compound was called inactive.

As to `C=C(C)CN(CC)c1c([N+](=O)[O-])cc(C(F)(F)F)cc1[N+](=O)[O-]`, the call was inactive. The same measure, in the same setting: the same measure for `CS(=O)(=O)c1ccc(C(=O)C2C(=O)CCCC2=O)c([N+](=O)[O-])c1`: “inactive”; for `Cc1cnc(C2=NC(C)(C(C)C)C(=O)N2)c(C(=O)O)c1` (stereo not given): “inactive”. Take `COC(=O)N(C(=O)N1CO[C@@]2(C(=O)OC)Cc3cc(Cl)ccc3C2=N1)c1ccc(OC(F)(F)F)cc1`: the outcome was inactive. On to `CS(=O)(=O)c1cc(C(F)(F)F)ccc1C(=O)c1cnoc1C1CC1`, for which the compound was classed as inactive.

With `CCN(CC)C(=O)C(C)Oc1cccc2ccccc12` (stereo not given), the result was inactive. Consider `COP(=O)(OC)O/C(C)=C/C(=O)N(C)C`, for which the result was inactive. Turning to `C=CCOC(=O)C(C)(C)OC(=O)c1cc(-n2c(=O)cc(C(F)(F)F)n(C)c2=O)ccc1Cl`, the outcome was inactive.

`COC(=O)NS(=O)(=O)c1ccc(N)cc1`: the compound was classed as inactive. For `O=P(O)(O)CCCl`, the compound was called inactive. Same read-out and setting: next, `O=c1n(Cl)c(=O)n(Cl)c(=O)n1Cl`: “inactive”; `CSC(=O)c1c(C(F)F)nc(C(F)(F)F)c(C(=O)SC)c1CC(C)C`: “inactive”; `COCc1cnc(C2=NC(C)(C(C)C)C(=O)N2)c(C(=O)O)c1` (stereo not given): “inactive”. On to `O=C(O)c1c(Cl)ccc2cc(Cl)cnc12`, for which the compound was classed as inactive. Consider `Cc1nc(N(C)C)nc(OC(=O)N(C)C)c1C`, for which the result was inactive. On the same count and under the same terms, the same measure for `CCOc1nc(F)cc2nc(S(=O)(=O)Nc3c(Cl)cccc3Cl)nn12`: “inactive”; for `CNC(=O)Oc1cccc2ccccc12`: “inactive”; for `CC(C)=CC1C(C(=O)OCc2coc(Cc3ccccc3)c2)C1(C)C` (stereo not given): “inactive”. Regarding `COc1cc(Cl)c(OC)cc1Cl`, the compound was classed as inactive.

`CCNP(=S)(OC)O/C(C)=C/C(=O)OC(C)C` (stereo not given): the call was inactive.

`CC1(C)CON(Cc2ccccc2Cl)C1=O`: the call was inactive. For `CC(C)N1C(=O)N(c2ccccc2)CSC1=NC(C)(C)C`, the compound was called inactive. Turning to `CO/N=C(/C1=NOCCO1)c1ccccc1Oc1ncnc(Oc2ccccc2Cl)c1F`, the outcome was inactive.

As usually defined, the AC50 is the midpoint of the concentration-response curve, whichever way the signal moves.
